Where a structure was tested more than once in an assay, its records may differ in their call. The source made the active and inactive calls. The calls were made as follows: active = hit-call score of the fitted dose curve at least 0.9, where 1 is the maximum; inactive = score below 0.9.

Read-out in this test: Intercellular Adhesion Molecule 1 (ICAM1), ICAM1 (gene 3383)
The test can be described thus: BSK_3C_ICAM1: BioMAP Diversity Plus: 3C Assay for Intercellular Adhesion Molecule 1 (ICAM1) Biomarker Activity (AID 2283003). To be noted: primary human endothelial cells (HUVEC); actives raise or lower the signal. The protocol: BSK_3C is a cell-based, multiplexed-readout assay that uses umbilical vein endothelium, a human vascular primary cell, with measurements taken at 24 hours after chemical dosing in a 96-well plate.BSK_3C_ICAM1 is an assay component measured in the BSK_3C assay. It measures ICAM-1 antibody related to regulation of gene expression using ELISA technology.Data from the assay component BSK_3C_ICAM1 was analyzed into 1 assay endpoint. This assay endpoint, BSK_3C_ICAM1, was analyzed with bidirectional fitting relative to DMSO as the negative control and baseline of activity. Using a type of binding reporter, gain or loss-of-signal activity can be used to understand changes in the signaling as they relate to the gene ICAM1. Furthermore, this assay endpoint can be referred to as a primary readout, because this assay has produced multiple assay endpoints where this one serves a signaling function. To generalize the intended target to other relatable targets, this assay endpoint is annotated to the cell adhesion molecules intended target family, where the subfamily is Immunoglobulin CAM.
The levels of cell surface (or secreted, indicated by the prefix "s") biomarker endpoints were measured by ELISA. Overt cytotoxicity to cells in confluent adherent cultures (all systems other than the BT system) was assessed by measuring total protein levels using sulforhodamine B (SRB) staining in parallel cultures at the time of biomarker measurements, indicated as SRB endpoints. For proliferation assays for adherent cell types, individual cell types are cultured at sub-confluence and relative cell numbers quantified by SRB staining at time points optimized for each system (48 h: 3C and CASM3C systems; 72 h: BT and HDF3CGF systems; 96 h: SAg system). SRB was performed by staining cells with 0.1% SRB after fixation with 10% TCA and reading wells at 560 nm.Viability and proliferation of PBMC (T cells) was quantified by Alamar Blue reduction for the SAg and BT systems. For PBMC viability (referred to as PBMC Cytotoxicity within the assay endpoint names), cells were plated (75,000/well in a 96-well plate) and then chemical samples added for 1 h before addition of activators, SEB and TSST-1 (20 ng/mL final concentration each). Cells were incubated for 90 h. Then, Alamar Blue (20 uL/well) (Invitrogen, Cat DAL1100) was added for 6 h, and the plates were read with a fluorescence microplate reader at 546/580 nm (excitation/emission). For PBMC proliferation, cells were plated and activated as above but incubated for only 16 h prior to addition of Alamar Blue. Plates were read after 6 h.
For the compound `CC(C)(c1ccccc1)c1ccc(O)c(C(C)(C)c2ccccc2)c1`, the AC50 (usually the concentration giving half of the maximal activity seen) is 11.1 µM (active).

With `O=S(=O)(c1ccc(Cl)cc1)c1ccc(Cl)cc1`, the result was inactive. `Oc1cccc2cccnc12`: the result was inactive. On the same count and under the same terms, the value for `BrCCBr` was “inactive”. The same measure, in the same setting: as for `COP(=S)(OC)Oc1ccc(Sc2ccc(OP(=S)(OC)OC)cc2)cc1`, the entry is “inactive”; as for `C=CC(=O)OCCCCCC(C)C`, “inactive”. On the same count and under the same terms, as for `CC(=O)OC(c1ccccc1)C(Cl)(Cl)Cl` (stereo not given), the entry is “inactive”; as for `O=[N+]([O-])c1ccc(O)c([N+](=O)[O-])c1`, “inactive”. For the compound `CCOC(=O)/C=C(C)/C=C/C[C@@H](C)CCCC(C)C`, the AC50 is 30.2 µM (active). Turning to `Cn1sc(Cl)cc1=O`, the result was inactive.

Regarding `COP(=S)(OC)Oc1ccc(S(=O)(=O)N(C)C)cc1`, the outcome was inactive. For `ClC1(Cl)C2(Cl)C3(Cl)C4(Cl)C(Cl)(Cl)C5(Cl)C3(Cl)C1(Cl)C5(Cl)C24Cl` (stereo not given), the result was inactive.

For the compound `O=[N+]([O-])c1ccc2c3c(cccc13)CC2`, the outcome was inactive. As for `CCN1CCC2(CC1)COc1cc3c(cc12)N(C(=O)c1ccc(-c2ccc(-c4nnc(C)o4)cc2C)cc1)CC3`, the AC50 was 29.2 µM (active). Still for that read-out and setting: the value for `C(=NC1CCCCC1)=NC1CCCCC1` was 29.6 µM (active).

For `CCCCC(CC)CO[N+](=O)[O-]` (stereo not given), the result was inactive. The same measure, in the same setting: as for `Nc1ccc(-c2ccc(N)c(Cl)c2)cc1Cl`, the entry is “inactive”. For `C[C@@H]1C[C@@H]([C@H](O)CC2CC(=O)NC(=O)C2)C(=O)[C@@H](C)C1`, the AC50 is 12.5 µM (active).

Take `CCOP(=S)(OCC)Oc1ccc(S(C)=O)cc1` (stereo not given): the result was inactive. Turning to `CC(C)c1ccc(CO)cc1`, the result was inactive.

`O=C(Nc1ccc2[nH]ccc2c1)c1cc2cc(F)ccc2n1Cc1cccc(F)c1`: the AC50 is 13.7 µM (active). On the same count and under the same terms, as for `CC(=O)[O][Hg][c]1ccccc1`, the figure is 2.69 µM (active); as for `CC(C)(C)CC(C)(C)c1ccc(O)cc1`, 10.8 µM (active). As to `COc1cc(-c2ccc(N)c(OC)c2)ccc1N`, the result was inactive. Same read-out and setting: the value for `O=C(O)C(Cl)(Cl)Cl` was “inactive”; that for `O=c1[nH]c(=O)[nH]c(=O)[nH]1` was “inactive”; that for `Nc1ncc([N+](=O)[O-])s1` was “inactive”.

As for `CCSC(C)CC1CC(=O)C(C(CC)=NOC/C=C/Cl)=C(O)C1` (stereo not given), the outcome was inactive. Take `ClC(Cl)=C(Cl)C(Cl)=C(Cl)Cl`: the AC50 is 34 µM (active). Regarding `CC(C)(C)c1cc(O)ccc1O`, the outcome was inactive. Same read-out and setting: the value for `COC(=O)c1sccc1S(=O)(=O)NC(=O)Nc1nc(C)nc(OC)n1` was “inactive”; that for `CC(C)CCCCCCOC(=O)c1ccccc1C(=O)OCCCCCCC(C)C` was “inactive”.

Regarding `O=C(O)C(F)(F)C(F)(F)C(F)(F)C(F)(F)C(F)(F)C(F)(F)C(F)(F)C(F)(F)C(F)(F)C(F)(F)F`, the AC50 is 29.8 µM (active) and the outcome was inactive.

For `O=C1C2(Cl)C3(Cl)C4(Cl)C(Cl)(Cl)C5(Cl)C3(Cl)C1(Cl)C5(Cl)C24Cl` (stereo not given), the AC50 was 10.8 µM (active). On to `CCOP(=S)(OCC)SCCS(=O)(=O)CC`, for which the outcome was inactive.

On to `Oc1ccc(-c2ccccc2)cc1`, for which the result was inactive. The same measure, in the same setting: as for `ClCC(Cl)CCl`, the entry is “inactive”; as for `Cc1ccccc1N`, “inactive”. On the same count and under the same terms, as for `COC(=O)Cc1ccccc1`, the entry is “inactive”.
